Results on 40 molecules are retold here after PubChem BioAssay (EPA / NIEHS).

The target of assay [1] is Estrogen-related receptor gamma (Homo sapiens) (UniProt P62508). Put plainly: ATG_ERRg_TRANS: Attagene TRANS-FACTORIAL HepG2 Assay for human Estrogen-Related Receptor gamma (ERRg) (AID 2282977).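 Further: hits increase reporter signal over DMSO so potencies reflect activators.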 As to conditions: HepG2 Attagene TRANS reporter, ERRg transactivation. The essentials: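 Transfect HepG2 with multiple GAL4-UAS reporter transcription units; dose chemicals 24 h; isolate RNA, reverse-transcribe with oligo(dT), PCR-amplify, label with 6-FAM, digest with HpaI; size fragments by capillary electrophoresis. DMSO serves as negative control.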
Chain of Estrogen-related receptor gamma (Homo sapiens) (P62508 whole entry, looked up, the tested form may be a part): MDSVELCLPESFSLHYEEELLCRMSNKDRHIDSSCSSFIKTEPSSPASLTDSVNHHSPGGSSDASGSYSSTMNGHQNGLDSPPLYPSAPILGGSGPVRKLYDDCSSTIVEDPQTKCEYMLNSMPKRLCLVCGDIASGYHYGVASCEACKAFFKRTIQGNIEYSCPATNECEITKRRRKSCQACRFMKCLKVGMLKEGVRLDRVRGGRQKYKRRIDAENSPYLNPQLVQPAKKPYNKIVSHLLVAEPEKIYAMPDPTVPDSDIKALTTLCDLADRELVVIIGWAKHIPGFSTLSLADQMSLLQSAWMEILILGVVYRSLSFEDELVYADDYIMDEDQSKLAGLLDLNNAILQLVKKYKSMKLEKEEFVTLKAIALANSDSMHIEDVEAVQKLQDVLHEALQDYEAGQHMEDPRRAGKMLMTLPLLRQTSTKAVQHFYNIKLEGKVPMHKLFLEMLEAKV

The target in assay [2] is Glucocorticoid receptor (Homo sapiens) (UniProt P04150). Put plainly: ATG_GR_TRANS: Attagene TRANS-FACTORIAL HepG2 Assay for human Glucocorticoid Receptor (GR) (AID 2282978).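 Further: activators score as hits since higher reporter transcript over DMSO is fitted.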 As to conditions: HepG2 Attagene TRANS GR reporter, mRNA transcription. A digest of the protocol: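 Fluorescent capillary-electrophoresis quantitation of reporter mRNA is the readout, taken 24 h after dosing human HepG2 cells carrying transiently transfected GAL4-UAS reporter units activated by chimeric NR-GAL4 fusions; activity scored as induction over DMSO.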
Chain of Glucocorticoid receptor (Homo sapiens) (P04150 whole entry, looked up, the tested form may be a part): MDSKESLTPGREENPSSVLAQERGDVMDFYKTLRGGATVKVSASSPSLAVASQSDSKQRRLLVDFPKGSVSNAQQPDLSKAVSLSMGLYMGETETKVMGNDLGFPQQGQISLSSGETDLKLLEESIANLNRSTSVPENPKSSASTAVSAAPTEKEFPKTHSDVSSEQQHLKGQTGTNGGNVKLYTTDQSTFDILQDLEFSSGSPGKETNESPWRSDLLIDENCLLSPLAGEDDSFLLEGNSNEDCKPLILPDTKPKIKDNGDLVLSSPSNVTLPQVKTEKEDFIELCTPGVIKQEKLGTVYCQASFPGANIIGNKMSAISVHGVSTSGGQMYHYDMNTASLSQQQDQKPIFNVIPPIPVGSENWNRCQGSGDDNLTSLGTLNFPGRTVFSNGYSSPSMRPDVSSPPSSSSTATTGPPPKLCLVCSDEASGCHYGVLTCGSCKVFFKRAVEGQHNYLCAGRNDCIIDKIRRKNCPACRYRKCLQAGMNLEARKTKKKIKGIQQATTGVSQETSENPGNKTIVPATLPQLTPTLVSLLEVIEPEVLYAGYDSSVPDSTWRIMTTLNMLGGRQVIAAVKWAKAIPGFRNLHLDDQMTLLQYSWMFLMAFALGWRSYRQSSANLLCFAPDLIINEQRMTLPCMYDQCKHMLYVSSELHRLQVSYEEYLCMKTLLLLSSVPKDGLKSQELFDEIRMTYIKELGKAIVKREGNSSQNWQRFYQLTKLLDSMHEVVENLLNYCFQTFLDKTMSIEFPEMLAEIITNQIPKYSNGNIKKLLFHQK

In assay [3] the target is Bile acid receptor (Homo sapiens) (UniProt Q96RI1). Put plainly: ATG_FXR_TRANS: Attagene TRANS-FACTORIAL HepG2 Assay for Farnesoid X Receptor (FXR) (AID 2282979).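 Further: hits raise reporter mRNA above DMSO so AC50 marks FXR activation.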 As to conditions: HepG2 Attagene TRANS FXR-GAL4 reporter transcription. The essentials:
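Chimeric FXR-GAL4 activity in transiently transfected human HepG2 liver cells is scored as induction of reporter mRNA after 24 h of dosing. Detection uses RT-PCR with fluorescent labelling and capillary electrophoresis, with DMSO serving as baseline.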

The target in assay [4] is Oxysterols receptor LXR-alpha (Homo sapiens) (UniProt Q13133). Put plainly: ATG_LXRa_TRANS: Attagene TRANS-FACTORIAL HepG2 Assay for human Liver X Receptor alpha (LXRa) (AID 2282980). Conditions: HepG2 Attagene TRANS reporter, LXRa transactivation. A digest of the protocol:
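Transient HepG2 transfectants, 24 h dosing, RT-PCR/CE mRNA reporter quantitation; gain-of-signal vs DMSO.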

Assay [5] addresses Oxysterols receptor LXR-beta (Homo sapiens) (UniProt P55055). Put plainly: ATG_LXRb_TRANS: Attagene TRANS-FACTORIAL HepG2 Assay for human Liver X Receptor beta (LXRb) (AID 2282981). As to conditions: HepG2 Attagene TRANS GAL4-LXRb reporter, mRNA. A digest of the protocol:
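Transient transfection HepG2 (multiplexed RTUs, GAL4-UAS); NR-Gal4 chimera; 24 h exposure; RNA → RT-PCR → 6-FAM primer extension → HpaI → CE; increase vs DMSO.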

For assay [6], the target named is Hepatocyte nuclear factor 4-alpha (Homo sapiens) (UniProt P41235). Put plainly: ATG_HNF4a_TRANS: Attagene TRANS-FACTORIAL HepG2 Assay for human Hepatocyte Nuclear Factor 4 alpha (HNF4a) (AID 2282982). Conditions: HepG2 HNF4a transactivation reporter, mRNA readout. The essentials: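 Readout is fluorescent reporter-transcript fragments resolved by capillary electrophoresis after RT-PCR from HepG2 cells dosed for 24 h. Cells carried transfected GAL4-UAS reporter constructs measuring exogenous NR-GAL4 chimera activity; DMSO served as baseline.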
Chain of Hepatocyte nuclear factor 4-alpha (Homo sapiens) (P41235 whole entry, looked up, the tested form may be a part): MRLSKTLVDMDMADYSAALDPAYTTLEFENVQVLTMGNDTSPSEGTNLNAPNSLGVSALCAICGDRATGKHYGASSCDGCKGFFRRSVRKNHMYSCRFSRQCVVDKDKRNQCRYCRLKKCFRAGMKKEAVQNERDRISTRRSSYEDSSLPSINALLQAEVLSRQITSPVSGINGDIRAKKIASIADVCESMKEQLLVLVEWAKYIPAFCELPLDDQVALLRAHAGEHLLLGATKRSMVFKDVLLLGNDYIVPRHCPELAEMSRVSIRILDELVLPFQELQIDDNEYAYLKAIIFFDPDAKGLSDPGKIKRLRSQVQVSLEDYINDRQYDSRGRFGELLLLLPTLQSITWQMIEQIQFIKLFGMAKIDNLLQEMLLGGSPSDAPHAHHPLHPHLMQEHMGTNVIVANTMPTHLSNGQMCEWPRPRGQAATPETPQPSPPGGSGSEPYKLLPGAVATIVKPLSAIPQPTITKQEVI

Assay [7] in a line: ATG_M_06_TRANS: Attagene TRANS-FACTORIAL HepG2 Assay for M06 Transcription Factor (Internal Marker) (AID 2282983). Conditions: HepG2 Attagene TRANS M06 internal marker reporter. A digest of the protocol: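 Measured by capillary electrophoresis of fluorescently labelled RT-PCR products, this endpoint reflects reporter mRNA in HepG2 cells harbouring exogenous NR-GAL4 reporter constructs after 24 h exposure, with DMSO as baseline.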

For assay [8], the target named is Nuclear receptor subfamily 4 group A member 2 (Homo sapiens) (UniProt P43354). Put plainly: ATG_NURR1_TRANS: Attagene TRANS-FACTORIAL HepG2 Assay for human Nuclear Receptor Related Protein 1 (NURR1) (AID 2282985). As to conditions: HepG2 Attagene TRANS reporter, mRNA readout. A digest of the protocol: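 Transient transfection of HepG2, human liver cells, with multiple GAL4-UAS reporter transcription units. Cells dosed 24 h, RNA isolated, reverse-transcribed, PCR-amplified, FAM-labelled, HpaI-digested, sized by capillary electrophoresis. DMSO served as negative control.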
Chain of Nuclear receptor subfamily 4 group A member 2 (Homo sapiens) (P43354 whole entry, looked up, the tested form may be a part): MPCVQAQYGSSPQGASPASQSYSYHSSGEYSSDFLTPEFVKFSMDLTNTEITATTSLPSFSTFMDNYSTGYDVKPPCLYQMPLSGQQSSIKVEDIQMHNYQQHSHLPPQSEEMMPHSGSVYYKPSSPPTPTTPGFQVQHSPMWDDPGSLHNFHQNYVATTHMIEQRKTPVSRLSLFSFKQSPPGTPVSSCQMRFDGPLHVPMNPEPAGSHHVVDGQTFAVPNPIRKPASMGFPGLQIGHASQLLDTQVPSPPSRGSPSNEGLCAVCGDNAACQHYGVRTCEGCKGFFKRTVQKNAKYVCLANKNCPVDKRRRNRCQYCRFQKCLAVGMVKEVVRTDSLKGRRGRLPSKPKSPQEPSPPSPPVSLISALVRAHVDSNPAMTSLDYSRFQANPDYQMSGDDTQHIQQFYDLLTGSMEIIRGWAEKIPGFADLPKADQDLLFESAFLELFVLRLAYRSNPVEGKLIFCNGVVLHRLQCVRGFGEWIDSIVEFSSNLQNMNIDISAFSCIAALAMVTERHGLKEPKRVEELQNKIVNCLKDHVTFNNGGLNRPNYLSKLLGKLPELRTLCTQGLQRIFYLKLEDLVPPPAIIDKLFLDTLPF

Assay [9] concerns the target Transcriptional activator Myb (Homo sapiens) (UniProt P10242). Put plainly: ATG_Myb_CIS: Attagene CIS-FACTORIAL HepG2 Assay for human Myeloblastosis (Myb) Proto-Oncogene Transcription Factor (AID 2282986; active means hit-call score of the fitted dose curve at least 0.9, where 1 is the maximum; inactive means score below 0.9). Conditions: HepG2 Attagene CIS-FACTORIAL Myb reporter transcription; actives raise or lower the signal. The essentials: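 Reporter transcript levels, quantified by fluorescent RT-PCR and capillary electrophoresis, serve as the read-out. Transfected HepG2 cells carrying cis-promoter reporter units are dosed for 24 hours, and curves are fitted bidirectionally against DMSO controls.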

A short description of assay [10]: ATG_M_32_TRANS: Attagene TRANS-FACTORIAL HepG2 Assay for M32 Transcription Factor (Internal Marker) (AID 2282984). Conditions: HepG2 Attagene TRANS M32 internal marker reporter. The essentials: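 Measures reporter mRNA induction in human HepG2 liver cells after 24 h chemical treatment. Transcripts from transiently transfected GAL4-UAS reporter units are amplified, fluorescently labelled and sized by capillary electrophoresis; gain of signal relative to DMSO.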

Inconclusive results are not listed. Active and inactive are the calls of the source. How the source made its calls, unless noted: active means hit-call score of the fitted dose curve at least 0.9, where 1 is the maximum; inconclusive means response in the unintended direction; inactive means score below 0.9.

Chain of Oxysterols receptor LXR-beta (Homo sapiens) (P55055 whole entry, looked up, the tested form may be a part): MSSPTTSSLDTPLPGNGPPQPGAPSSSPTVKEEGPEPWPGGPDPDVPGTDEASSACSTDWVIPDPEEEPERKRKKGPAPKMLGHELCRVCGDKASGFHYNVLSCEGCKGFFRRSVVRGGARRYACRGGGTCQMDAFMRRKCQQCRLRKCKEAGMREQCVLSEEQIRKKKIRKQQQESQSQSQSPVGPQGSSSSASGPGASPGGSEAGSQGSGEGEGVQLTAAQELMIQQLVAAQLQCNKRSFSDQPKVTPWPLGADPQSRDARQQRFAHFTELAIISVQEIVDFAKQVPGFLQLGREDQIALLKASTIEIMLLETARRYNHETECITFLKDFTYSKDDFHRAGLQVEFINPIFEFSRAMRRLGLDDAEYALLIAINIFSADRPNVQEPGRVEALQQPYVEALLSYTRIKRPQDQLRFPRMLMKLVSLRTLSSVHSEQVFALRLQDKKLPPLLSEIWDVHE
Chain of Oxysterols receptor LXR-alpha (Homo sapiens) (Q13133 whole entry, looked up): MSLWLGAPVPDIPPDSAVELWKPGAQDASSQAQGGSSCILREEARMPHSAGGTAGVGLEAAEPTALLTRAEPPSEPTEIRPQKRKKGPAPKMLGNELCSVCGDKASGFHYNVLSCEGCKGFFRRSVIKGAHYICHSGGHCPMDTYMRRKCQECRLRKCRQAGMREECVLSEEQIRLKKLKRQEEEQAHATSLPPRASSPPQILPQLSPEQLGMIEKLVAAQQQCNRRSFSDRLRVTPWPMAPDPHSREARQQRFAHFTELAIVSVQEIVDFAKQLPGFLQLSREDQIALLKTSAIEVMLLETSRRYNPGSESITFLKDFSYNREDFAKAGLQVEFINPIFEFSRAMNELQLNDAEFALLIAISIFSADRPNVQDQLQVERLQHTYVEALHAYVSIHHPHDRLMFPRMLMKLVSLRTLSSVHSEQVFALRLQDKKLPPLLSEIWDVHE
Chain of Bile acid receptor (Homo sapiens) (Q96RI1 whole entry, looked up, the tested form may be a part): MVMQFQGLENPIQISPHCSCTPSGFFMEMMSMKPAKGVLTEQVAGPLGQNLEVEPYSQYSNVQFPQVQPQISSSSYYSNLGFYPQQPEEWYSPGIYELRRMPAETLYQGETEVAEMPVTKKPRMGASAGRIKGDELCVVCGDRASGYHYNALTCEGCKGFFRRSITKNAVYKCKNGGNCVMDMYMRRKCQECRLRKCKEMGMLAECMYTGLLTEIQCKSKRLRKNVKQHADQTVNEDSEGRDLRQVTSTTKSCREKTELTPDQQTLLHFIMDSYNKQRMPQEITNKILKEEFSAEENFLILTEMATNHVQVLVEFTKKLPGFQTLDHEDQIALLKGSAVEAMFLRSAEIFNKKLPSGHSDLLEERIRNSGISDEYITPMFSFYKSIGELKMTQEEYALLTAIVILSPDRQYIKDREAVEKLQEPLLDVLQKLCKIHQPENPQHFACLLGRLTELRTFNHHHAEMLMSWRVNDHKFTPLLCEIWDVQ
Chain of Transcriptional activator Myb (Homo sapiens) (P10242 whole entry, looked up): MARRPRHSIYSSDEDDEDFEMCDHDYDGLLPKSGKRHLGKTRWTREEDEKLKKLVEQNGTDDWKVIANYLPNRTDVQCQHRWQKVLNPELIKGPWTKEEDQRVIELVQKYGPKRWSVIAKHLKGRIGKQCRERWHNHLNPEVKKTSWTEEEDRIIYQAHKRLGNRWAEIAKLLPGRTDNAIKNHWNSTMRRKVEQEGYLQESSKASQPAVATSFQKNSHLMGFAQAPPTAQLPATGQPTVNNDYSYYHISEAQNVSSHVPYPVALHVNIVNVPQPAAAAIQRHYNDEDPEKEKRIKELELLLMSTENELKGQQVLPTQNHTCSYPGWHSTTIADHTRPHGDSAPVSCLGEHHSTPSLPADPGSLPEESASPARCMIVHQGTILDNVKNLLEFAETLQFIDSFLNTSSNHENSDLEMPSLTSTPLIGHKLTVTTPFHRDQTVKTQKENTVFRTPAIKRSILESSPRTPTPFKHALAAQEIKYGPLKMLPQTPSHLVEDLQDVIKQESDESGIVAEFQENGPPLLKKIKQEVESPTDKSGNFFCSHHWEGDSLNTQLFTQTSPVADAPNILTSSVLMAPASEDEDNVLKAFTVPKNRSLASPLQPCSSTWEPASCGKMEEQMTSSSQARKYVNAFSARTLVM

`O=C(O)C(F)(F)C(F)(F)C(F)(F)OC(F)(F)F`: the molecule was classed as inactive in assay [1], in [2], in assay [3], in [4], in assay [5] and in assay [6]. Further, the outcome in assay [7], in [8] and in assay [9] was inactive.
Take `CCC(C)CO` (configuration not stated): the molecule was called inactive in [1], in assay [2], in [3], in [4], in assay [5] and in assay [7]. In addition, the outcome in assay [10], in [8] and in assay [9] was inactive.
On to `Cc1ccc([N+](=O)[O-])c(C)c1`, for which the result in [1], in assay [2], in assay [3], in assay [4], in [6] and in [7] was inactive. The outcome in assay [8] and in [9] was inactive.
Turning to `CCN(CC)c1ccc(C=O)c(O)c1`, the outcome in assay [2], in assay [4], in [7], in assay [10], in [8] and in [9] was inactive.
On to `Cc1cc(C)c(O)c(C(C)(C)C)c1`, for which the call in assay [2], in assay [4], in assay [7], in assay [10], in [8] and in assay [9] was inactive.
With `Cc1cnccn1`, the molecule was called inactive in assay [2], in assay [4], in assay [6], in [10] and in assay [9].
For `CC(C)(C)c1cc(CCC(=O)NCCCCCCNC(=O)CCc2cc(C(C)(C)C)c(O)c(C(C)(C)C)c2)cc(C(C)(C)C)c1O`, the molecule was called inactive in [2], in [4], in [5], in assay [6], in assay [7] and in assay [8]. The result in [9] was inactive.
Take `CCN(CC)c1ccc(N=Nc2ccccc2)cc1`: the call in assay [2], in [4], in assay [5], in [6], in [10] and in assay [8] was inactive. In [9], the result was inactive.
Consider `Cc1cc(=O)[nH]c(C(C)C)n1`, for which the call in assay [2], in assay [4], in assay [5], in [6], in assay [7] and in [10] was inactive. Besides, the outcome in assay [8] and in [9] was inactive.
Consider `CC(=O)C=O`, for which the call in [2], in assay [4], in assay [7] and in assay [9] was inactive.
For `CCC(Cc1c(I)cc(I)c(N)c1I)C(=O)O` (configuration not stated), the molecule was called inactive in [2], in [4], in assay [5], in assay [7] and in assay [9].
Consider `Nc1cc([N+](=O)[O-])cc(Cl)c1O`, for which the result in assay [2], in [7], in assay [10] and in assay [9] was inactive.
`Cc1cccc(C)n1`: the outcome in assay [2], in assay [4], in assay [6], in assay [7], in assay [10] and in assay [9] was inactive.
Turning to `O=S(=O)(O)c1ccc(Cl)cc1`, the molecule was classed as inactive in assay [2], in assay [4], in assay [5], in assay [6], in [7] and in assay [10]. Further, the result in [8] and in [9] was inactive.
As to `CC(C)=CCCC(C)O` (configuration not stated), the outcome in assay [2], in assay [3], in assay [7] and in assay [9] was inactive.
`O=c1[nH]cccc1O`: the molecule was called inactive in assay [2], in assay [4], in assay [5], in assay [7], in assay [10] and in [8]. Moreover, in assay [9], the molecule was classed as inactive.
For the molecule `F[Si-2](F)(F)(F)(F)F`, the call in assay [2], in [5], in assay [6], in assay [7], in [10] and in assay [8] was inactive. In assay [9], the outcome was inactive.
For `CC(C)OC=O`, the molecule was classed as inactive in assay [2], in assay [7], in [8] and in [9].
`CCCCCCCCn1sc(Cl)c(Cl)c1=O`: the result in assay [2], in [5], in assay [7], in assay [10] and in [8] was inactive. In addition, the AC50 in assay [9] was 20.4 µM (active).
With `CN(C(=O)C(F)(F)C(F)(F)C(F)(F)F)[Si](C)(C)C`, the molecule was classed as inactive in assay [2], in [6], in [7], in assay [8] and in [9].
Regarding `NC(=O)C(F)(F)C(F)(F)C(F)(F)C(F)(F)C(F)(F)C(F)(F)C(F)(F)F`, the molecule was classed as inactive in assay [2], in assay [4], in [7], in assay [10], in assay [8] and in assay [9].
For `C[C@]12CC[C@H]3C(=CCc4cc(O)ccc43)[C@@H]1CCC2=O`, the molecule was called inactive in [2], in assay [4], in assay [5], in assay [6], in [7] and in [10]. Besides, the call in [8] and in assay [9] was inactive.
As to `CC(=O)c1ccccc1N`, the outcome in assay [2], in [6], in assay [7] and in assay [9] was inactive.
For the molecule `CC(C)(C)c1cc(Cc2cc(C(C)(C)C)c(O)c(C(C)(C)C)c2)cc(C(C)(C)C)c1O`, the molecule was classed as inactive in assay [2], in [3], in [10], in [8] and in assay [9].
Take `O=C1C=CC(=O)N1c1ccc(Cc2ccc(N3C(=O)C=CC3=O)cc2)cc1`: the call in [2], in assay [4], in [6], in assay [8] and in assay [9] was inactive.
With `CCCCCCCCCCCCCC[P+](CCCC)(CCCC)CCCC`, the molecule was classed as inactive in assay [2], in assay [4], in assay [5], in [7], in [10] and in [9].
For the molecule `OCCC(O)CO` (configuration not stated), the molecule was classed as inactive in assay [2], in [3] and in assay [9].
As to `CC(=O)CCC(C)C`, the molecule was called inactive in assay [2], in assay [5] and in assay [9].
Consider `CN(C)C(C)(C)CO`, for which the molecule was called inactive in assay [2], in assay [4], in assay [5], in assay [6], in assay [7] and in assay [8]. Moreover, the result in assay [9] was inactive.
On to `FC(F)(F)C(F)(F)C(F)(F)C(F)(F)C(F)(F)C(F)(F)CC[Si](Cl)(Cl)Cl`, for which the call in [2], in [5], in [7], in [8] and in assay [9] was inactive.
`O=S(=O)(O)CCC(F)(F)C(F)(F)C(F)(F)C(F)(F)F`: the molecule was called inactive in assay [2], in assay [5], in [7] and in [9].
Take `CCCC(=O)OCC(COC(=O)CCC)OC(=O)CCC`: the outcome in [2], in [6], in assay [7], in assay [8] and in assay [9] was inactive.
Take `OCC(F)(F)C(F)(F)C(F)(F)C(F)(F)C(F)(F)C(F)(F)C(F)(F)C(F)(F)CO`: the result in [2], in [5], in [6], in assay [7], in [10] and in assay [8] was inactive. Moreover, in assay [9], the outcome was inactive. Moreover, the AC50 in assay [4] is 10.5 µM (active).
Take `O=C(c1ccccc1)c1ccc(O)cc1O`: the molecule was called inactive in assay [2], in [4], in assay [5], in assay [6], in assay [7] and in assay [10]. The call in assay [8] and in assay [9] was inactive.
For `C=C(C)C(=O)OCC(F)(F)C(F)(F)C(F)(F)C(F)F`, the outcome in [2], in assay [4], in [5], in assay [6], in assay [7] and in assay [10] was inactive. In addition, the call in assay [8] and in assay [9] was inactive.
As to `Brc1nc2ccccc2s1`, the call in assay [2], in [6], in assay [7], in assay [10], in [8] and in [9] was inactive.
Consider `OCC1CCCO1` (configuration not stated), for which the molecule was classed as inactive in assay [2], in [4], in assay [5], in [7], in assay [10] and in assay [9].
With `CO[Si](CCCOCC1CO1)(OC)OC` (configuration not stated), the outcome in [2], in assay [5], in [6], in assay [10], in assay [8] and in [9] was inactive.
As to `Cc1cc(O)c(C(C)(C)C)cc1C(C)(C)C`, the outcome in assay [2], in assay [7], in [10] and in assay [9] was inactive. The results for the concentration at half-maximal activity (AC50) in [4], in assay [5] and in assay [8] were 2.99 µM (active), 4.8 µM (active) and 5.29 µM (active), respectively.
As to `O=c1cccc[nH]1`, the outcome in assay [2], in assay [5], in [6], in assay [7], in assay [10] and in assay [8] was inactive. For the same molecule, in assay [9], the outcome was inactive.
